Bioassay records from PubChem BioAssay.
MITF primary: MITF inhibitors, primary screen, biochemical, AlphaScreen, human; 0.91% of 650,000 active; Microphthalmia-associated transcription factor (Homo sapiens), O75030; inhibition, % at 2.6 µM; AlphaScreen MITF homodimerization, bead proximity signal; in the data active means inhibition above about 50%
Target sequence (O75030 whole entry, looked up): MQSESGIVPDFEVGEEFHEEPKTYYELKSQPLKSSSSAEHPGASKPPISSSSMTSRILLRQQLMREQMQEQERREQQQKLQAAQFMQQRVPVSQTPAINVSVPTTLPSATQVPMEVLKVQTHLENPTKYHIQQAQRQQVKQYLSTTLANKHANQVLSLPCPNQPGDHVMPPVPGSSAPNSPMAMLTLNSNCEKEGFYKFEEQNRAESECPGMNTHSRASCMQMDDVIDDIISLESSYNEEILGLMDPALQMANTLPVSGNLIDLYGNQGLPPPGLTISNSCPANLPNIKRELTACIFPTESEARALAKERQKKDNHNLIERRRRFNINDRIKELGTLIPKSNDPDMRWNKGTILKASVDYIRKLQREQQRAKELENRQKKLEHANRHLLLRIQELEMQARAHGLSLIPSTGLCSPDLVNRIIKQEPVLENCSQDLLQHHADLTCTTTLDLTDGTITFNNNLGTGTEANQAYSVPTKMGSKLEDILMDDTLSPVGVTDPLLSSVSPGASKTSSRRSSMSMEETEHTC
FBW7 activator: FBW7 E3 ligase activators, primary screen, biochemical, AlphaScreen, human | F-box/WD repeat-containing protein 7 (Homo sapiens), Q969H0 | AlphaScreen FBW7–phospho-cyclin E peptide binding, activator screen | normalized activity (activation), % at 26.1 µM | 0.13% of 650,000 active; in the data active means normalized activity above about 1.9%;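 further: purified mutant Fbw7 with reduced substrate affinity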
GPR151 ag: activators of human GPR151, primary screen, cell-based, PathHunter beta-arrestin, luminescence; PathHunter beta-arrestin GPR151 cells; activation, % at 11.2 µM; 1% of 650,000 active; AID 1508602, 2020; G-protein coupled receptor 151 (Homo sapiens), Q8TDV0; in the data active means activation above about 4.9%
TEAD-YAP block: TEAD-YAP interaction inhibition, primary screen, TEAD-YAP interaction inhibitor project, luminescence, HEK-TIYL cells; TEAD-Gal4/YAP UAS-luciferase luminescence; inhibition, % at 9.12 µM; 1.4% of 640,000 active; AID 1259422, 2018; in the data active means inhibition above about 32%
MITF confirm: MITF inhibitors, retest of hits, confirmation, biochemical, AlphaScreen, triplicate | shares compounds with MITF primary | AlphaScreen MITF homodimerization, biotin/His-MITF beads | inhibition, % at 2.6 µM | 16% of 4,700 active;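 active means inhibition above a cutoff derived from the DMSO control wells, cut at about 28% in these data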;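 further: inhibitors lower the bead chemiluminescence by keeping MITF from dimerizing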
AlphaScreen DR: AlphaScreen optical interference compounds, dose response, counter-screen, biochemical, HTS; shares compounds with MITF primary; AlphaScreen optical interference counterscreen, cell-free; IC50, µM; 6% of 480 active; AID 1259373, 2018; call rule not given here
AS interf ctr: AlphaScreen optical interference compounds, counter-screen for MITF inhibitor project, biochemical, triplicate; shares compounds with MITF primary; LysRS AlphaScreen counterscreen, signal interference; inhibition, % at 2.6 µM; 7.6% of 4,700 active; AID 1259376, 2018;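 active means inhibition above a cutoff derived from the DMSO control wells, cut at about 30% in these data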
Hits are given with their value; 0 = inactive; - = no result given; ! = a repeat was not active. Rows were chosen to be rich in hits. Some 3.5% of all compounds tested hit in one or more screens of this group.

SMILES | MITF primary | FBW7 activator | GPR151 ag | TEAD-YAP block | MITF confirm | AS interf ctr | others
CCOC(=O)COc1cccc(/C=C2\Oc3cc(OC)ccc3C2=O)c1 | 0 | 0 | 0 | 0 | - | -
Clc1ccc(OCCCn2ccnc2)c2ccccc12 | 0 | 0 | 0 | 0 | - | -
CCOc1ccc2ccccc2c1/C=N\NC(=O)CNC(=O)c1ccccn1 | 0 | 0 | 0 | 0 | - | -
Cc1ccc(S(=O)(=O)N2C(=O)CCC2C(=O)N2CCN(c3ccccc3)CC2)cc1 (centres undefined) | 0 | 0 | 0 | 0 | - | -
c1ccc(COc2ccc(OCCCCn3ccnc3)cc2)cc1 | 60.3 | 0 | 0 | 0 | 36.0 | 0 | AlphaScreen DR=0
COc1ccc(CN2CCN(Cc3cccc(OC)c3OC)CC2)cc1Br | 75 | 0 | 0 | 0 | 0 | 0
O=C1CCCN1CCCNc1nc(N2CCc3ccccc3C2)nc2c1ncn2C1CCCCC1 | 0 | 0 | 0 | 0 | - | -
Cc1cccc(Cl)c1OCCOCCNCCO | 73 | 0 | 0 | 0 | 0 | 0
CCCCS(=O)(=O)C1CCCCC1OC(=O)CCN1CCCCC1 (centres undefined) | 50.7 | 0 | 0 | 0 | 0 | 0
Cc1cc(C)cc(N=C2NC(=O)/C(=C/c3ccc(OCc4ccc(Br)cc4)c(Br)c3)S2)c1 | 0 | 0 | 0 | 0 | - | -
C[C@H](O)[C@H]1NC(=O)[C@H]2CN(C(=O)NCc3ccccc3)CCN2C1=O | 75 | 0 | 0 | 0 | 71 | 0 | AlphaScreen DR=0
CN(C)CC(C)(C)CNC(=S)NCc1ccc2c(c1)OCO2 | 54 | 0 | 0 | 0 | 0 | 0
Cc1cc(C(=O)N/N=C/c2ccc(O)c(O)c2O)c(C)n1-c1ccccc1 | 0 | 0 | 0 | 0 | - | -
COc1ccc(-n2nc(C(=O)NCC(=O)Nc3cnc4ccccc4c3)c3ccccc3c2=O)cc1OC | 0 | 0 | 0 | 0 | - | -
CC(=O)Nc1ccc(C2C3=C(COC3=O)Nc3cc4c(cc32)OCO4)cc1 (centres undefined) | 0 | 0 | 0 | 0 | - | -
O=C(C1COc2ccccc2C1)N1CCC(CO)(Cc2ccc(Cl)cc2)CC1 (centres undefined) | 0 | 0 | 0 | 0 | - | -
CCc1c(C)sc(NC(=O)C2CC2c2ccccc2)c1C(N)=O (centres undefined) | 0 | 0 | 0 | 33 | - | -
CCOC(=O)CCCCC(=O)c1c(C)n(C(=O)c2ccc(N3C(=O)CCC3=O)cc2)c(=O)n1C(=O)c1ccc(N2C(=O)CCC2=O)cc1 | 107 | 0 | 0 | 0 | 107 | 88
COC(=O)c1cnn(C(=O)c2ccncc2)c1N | 0 | 0 | 0 | 0 | - | -
Cc1ccc(C)c(C(=O)Nc2ccccc2F)c1 | 83.6 | 0 | 0 | 0 | 0 | 0
Cc1ccc(C(C)C)cc1OCCN1CCOCC1 | 51 | 0 | 0 | 0 | 0 | 0
COc1ccc(C(=O)Nc2nnc(S(=O)(=O)N3c4ccc(C)cc4CC3C)s2)cc1 (centres undefined) | 0 | 0 | 0 | 0 | - | -
O=[N+]([O-])c1cc(CN2CCCC2)c2cccnc2c1O | 99 | 0 | 0 | 0 | 106 | 101
N#Cc1ccc(N=Cc2ccc(O)cc2O)cc1 | 0 | 0 | 0 | 0 | - | -
CC1Cc2ccccc2N1C(=O)CN1CCc2ccccc2C1 (centres undefined) | 0 | 0 | 0 | 0 | - | -
SMILES | MITF primary | FBW7 activator | GPR151 ag | TEAD-YAP block | MITF confirm | AS interf ctr | others
C/C(=N\NC(=O)Cc1cc(=O)[nH][nH]1)c1ccco1 | 59 | 0 | 0 | 0 | 56 | 0 | AlphaScreen DR=0
CCOC(=O)c1ccc(NC(=O)CC2C(=O)N(c3ccc(F)cc3)C(=S)N2CCc2ccc(OC)c(OC)c2)cc1 (centres undefined) | 72! | 0 | 0 | 0 | 0 | 0
OC1(c2ccc3c(c2)OCCO3)CN(c2ccccc2)C2=[N+]1CCCCC2 (centres undefined) | 0 | 0 | 0 | 0 | - | -
Cc1cc(OCCN2CCOCC2)ccc1C(C)C | 59 | 0 | 0 | 0 | 0 | 0
O=C(c1ccncc1)N1CCN(Cc2c[nH]c3ccccc23)CC1 | 56.3 | 0 | 0 | 0 | 0 | 0
COc1cccc(C(=O)N2CCN(Cc3c[nH]c4ccccc34)CC2)c1 | 72.9 | 0 | 0 | 0 | 0 | 0
CN1CCC(N(C)CC(=O)Nc2ccc3c(c2)OC(F)(F)O3)CC1 | 57 | 0 | 0 | 0 | 0 | 0
Cc1cc(C(=O)N2CCN(CC(=O)c3cccs3)CC2)no1 | 61.3 | 0 | 0 | 0 | 0 | 0
O=C(c1cccc(Cl)c1)N1CCN(Cc2ccccc2F)CC1 | 59.2 | 0 | 0 | 0 | 0 | 0
